From PubChem BioAssay
“And” between values parts separate entries of the source, which are not always exact repeats. Equal entries are not always repeated. The source made the active and inactive calls. Unless noted, the rule behind the calls is not given here.

Experiments:
[1] = liver-stage malaria parasite growth inhibition, primary screen, cell-based, HepG2, luciferase luminescence, HepG2 viability (AID 624349; in the data active = parasite load remaining mostly below about 12%, no sharp cut-off; inactive = mostly above about 10%;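 note: 100% = mean of DMSO negative control wells on the same plate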); conditions: P. berghei liver stage in HepG2, luciferase luminescence, concentration not given here; parasite load remaining: stronger effect = lower value; viability: measured here: HepG2 viability without parasites
[2] = tested on: Hepatitis C virus NS3 helicase; assay: HCV NS3 helicase inhibitors, primary screen, biochemical, fluorescence polarization, LOPAC1280 library (AID 687035; in the data active = inhibition above about 37%); conditions: Purified HCV NS3 helicase, Cy5-dT15 ssDNA binding fluorescence polarization; stronger effect = higher value; concentration not given here
[3] = Cy5 fluorescence quenching or enhancement artefacts, artefact control for HCV NS3 helicase inhibitor project, biochemical, LOPAC1280 (AID 687037); conditions: Cy5-DNA-NS3h complex fluorescence interference counterscreen
[4] = Cy5 fluorescence interference with SSB-bound oligo, artefact control for HCV NS3 helicase inhibitor project, biochemical, NIH Clinical Collection, E. coli SSB (AID 743268)
[5] = tested on: Hepatitis C virus NS3 helicase; assay: HCV NS3 helicase inhibitors, primary screen, biochemical, fluorescence polarization, NIH Clinical Collection (AID 743270); conditions: NS3 helicase binding to Cy5-dT15 DNA, stronger effect = higher value, concentration not given here
[6] = molecular target: Single-stranded DNA-binding protein (Escherichia coli (strain K12)) (UniProt P0AGE0); assay: E. coli SSB displacement from DNA, counter-screen for HCV NS3 helicase inhibitor project, biochemical, fluorescence polarization, NIH Clinical Collection (AID 743271; in the data active = inhibition above about 28%); conditions: stronger effect = higher value, concentration not given here
[7] = fluorescence interference in NS3h assay format, artefact control for HCV NS3 helicase inhibitor project, biochemical, NIH Clinical Collection (AID 743272); conditions: fluorescence interference counterscreen, stronger effect = lower value;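 note: HCV NS3 helicase with a Cy5 labelled single stranded DNA probe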
[8] = tested on: Neuropilin-2 / VEGF-C interaction (human); assay: inhibitors of NRP2–VEGF-C binding, biochemical, microplate binding format, z-score (AID 743281); conditions: microplate NRP2/VEGF-C binding assay; stronger effect = lower value
[9] = stimulators of nuclear beta-catenin in C2C12, primary screen, imaging, WNT3A-conditioned medium, mouse C2C12, NPC library (AID 1117326; in the data active = nuclear beta-catenin stimulation mostly above about 4.2%, no sharp cut-off; inactive = mostly below about 10%); conditions: stronger effect = higher value
[10] = stimulators of insulin release from INS-1E, primary screen, cell-based, 5 mM glucose, NPC library (AID 1117329;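 active = compound raises insulin release from rat beta cells at 5 mM glucose, no numeric limit stated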); conditions: rat INS-1E insulin secretion, at 10 µM, stronger effect = higher value
[11] = growth inhibition of GSK3B-pretreated HCT116 cells – cell-based, CellTiter-Glo, 0.2 to 20 µM (AID 1117336;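 active = compounds lowering colon cancer cell viability after pretreatment blocking the GSK3B kinase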); conditions: HCT116 viability after GSK3B inhibitor, at 20 µM, stronger effect = higher value
[12] = inhibition of endothelial tube formation, primary screen, imaging, VEGF stimulated, CD31 staining, tube area, NPC library (AID 1117340;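 active = compound that reduces growth-factor-driven endothelial tube area in a mixed cell culture, no cutoff stated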); conditions: VEGF-stimulated ADSC/ECFC co-culture, at 10 µM, stronger effect = higher value
[13] = glucagon-like peptide 1 release enhancers, primary assay, NCI-H716 cell line, NPC library (AID 1117341;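 active = compound raises GLP1 secretion from the human gut endocrine cells, with no numeric limit stated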); conditions: NCI-H716 cells, at 10 µM, stronger effect = higher value
[14] = HCT116 colon cancer cell growth inhibition, primary screen, CellTiter-Glo luminescence, NPC library (AID 1117342;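 active = compounds that lower survival of HCT116 colon cancer cells in the luminescence readout, no numeric limit stated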); conditions: at 20 µM (top of the series)
[15] = CellTiter-Glo luminescent readout of SW480 viability loss, NPC library primary (AID 1117343;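 active = compounds that lower viability of the colon cancer cells in the luminescence readout, with no numeric limit stated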); conditions: CellTiter-Glo luminescence; at 20 µM (top of the series)
[16] = decreased DLD-1 cellular survival, CellTiter-Glo luminescent readout, NPC compound collection, primary HTS (AID 1117346;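 active = compounds that lower survival of DLD-1 colon cancer cells in the luminescence readout, no cutoff given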); conditions: DLD-1 viability, CellTiter-Glo luminescence; at 20 µM (top of the series)

Row | Structure (SMILES) | parasite load remaining [1] | viability [1] | inhibition [2] | fluorescence ratio (interference) [3] | fluorescence ratio [4] | inhibition [5] | inhibition [6] | fluorescence ratio [7] | z-score [8] | nuclear beta-catenin stimulation ([9]; at 10 µM) | nuclear beta-catenin stimulation ([9]; stimulation, at 2 µM) [%] | insulin secretion stimulation [10] | viability decrease [11] | tube area decrease [12] | GLP1 secretion stimulation [13] | inhibition of viability [14] | viability decrease (inhibition) [15] | viability decrease (inhibition) [16]
1 | CC(C(=O)O)c1ccc(CC2CCCC2=O)cc1 (stereo unspecified) | 108% (inactive) | 79.1% | -4% (inactive) | 1 (inactive) | 1.12 (inactive) | 5.94% (inactive) | 4.52% (inactive) | 1.09 (inactive) | -0.224 (inactive) | -1.5% (inactive) | -0.2 | -1.3% (inactive) | 9.37% (inactive) | -7.8% (inactive) | 0.4% (inactive) | 10.8% (inactive) | 37.6% (inactive) | 5.13% (inactive)
2 | CC(=O)O[C@H]1C[C@@H]2CC[C@@H]3[C@H](CC[C@@]4(C)[C@H]3C[C@H]([N+]3(C)CCCCC3)[C@@H]4OC(C)=O)[C@@]2(C)C[C@@H]1N1CCCCC1 | 67.6% (inactive) and 50.8% (inactive) | 76.1% and 73.5% | – | – | 1 (inactive) | -0.22% (inactive) | 5.91% (inactive) | 1 (inactive) | – | -1.4% (inactive) | -1.2 | 0.6% (inactive) | -4.1% (inactive) | 4.6% (inactive) | 13.2% (inactive) | 3.2% (inactive) | -6.9% (inactive) | -7.1% (inactive)
3 | OCc1cccnc1 | 56.9% (inactive) | 66.4% | – | – | 0.93 (inactive) | -1.09% (inactive) | -1.18% (inactive) | 0.87 (inactive) | -0.624 (inactive) | 0.5% (inactive) | 1 | -1.9% (inactive) | -11.1% (inactive) | -10% (inactive) | 1.4% (inactive) | -9.5% (inactive) | -6.5% (inactive) | 7.3% (inactive)
4 | C[C@@H]1C[C@H]2[C@@H]3C[C@H](F)C4=CC(=O)C(Cl)=C[C@]4(C)[C@@]3(F)[C@@H](O)C[C@]2(C)[C@@]1(O)C(=O)CO | 117% (inactive) | 79.4% | – | – | 1 (inactive) | 6.73% (inactive) | 7.6% (inactive) | 0.96 (inactive) | – | 1.5% (inactive) | 1.3 | -0.6% (inactive) | 6.2% (inactive) | -1.8% (inactive) | 4.6% (inactive) | 33.1% (inactive) | 12% (inactive) | 8.3% (inactive)
5 | Nc1ccn([C@H]2CC[C@@H](CO)O2)c(=O)n1 | 89% (inactive) and 87.9% (inactive) and 17.9% (inactive) | 73.7% and 72.5% | 0% (inactive) | 1 (inactive) | 1.05 (inactive) | 2.77% (inactive) | -1.64% (inactive) | 1.02 (inactive) | 0.496 (inactive) | -1% (inactive) | -1.5 | -0.3% (inactive) | 6.9% (inactive) | -2.2% (inactive) | 1.4% (inactive) | -1.1% (inactive) | -0.9% (inactive) | 8.55% (inactive)
6 | O=C1N(c2ccccc2)c2ccccc2C1(Cc1ccncc1)Cc1ccncc1 | 77.9% (inactive) | 65.3% | -7% (inactive) | 0.9 (inactive) | 0.98 (inactive) | -11.6% (inactive) | -1.18% (inactive) | 0.93 (inactive) | -0.0491 (inactive) | 0.2% (inactive) | 3.8 | 1.2% (inactive) | -9.5% (inactive) | 17.6% (inactive) | 2.6% (inactive) | -4.7% (inactive) | 23.8% (inactive) | -3.9% (inactive)
7 | C#C[C@]1(O)CC[C@H]2[C@@H]3CCc4cc(OC)ccc4[C@H]3CC[C@@]21C | 48% (inactive) and 32.2% (inactive) | 96.9% and 76.9% | – | – | 1 (inactive) | 3.56% (inactive) | 1.44% (inactive) | 1 (inactive) | – | 3.3% (inactive) | 0.6 | 0.5% (inactive) | 1.9% (inactive) | 10.3% (inactive) | 16.1% (inactive) | 45% (inactive) | 110% (active) | 26.6% (inactive)
8 | Oc1ccc(C2CNCCc3c2cc(O)c(O)c3Cl)cc1 (stereo unspecified) | 97.3% (inactive) and 13% (inactive) | 74.7% and 61% | -3% (inactive) | 0.9 (inactive) | 0.73 (active) | -1.98% (inactive) | -7.03% (inactive) | 0.87 (inactive) | 0.0254 (inactive) | 1.1% (inactive) | 7.9 | 5.4% (inactive) | 66.2% (active) | 42.2% (active) | 1% (inactive) | 50.2% (active) | 50.9% (active) | 29.6% (inactive)
9 | NC(=O)OCC(COC(N)=O)c1ccccc1 | 83.2% (inactive) and 111% (inactive) | 105% and 75.3% | -1% (inactive) | 1 (inactive) | 1.05 (inactive) | -2.77% (inactive) | -3.18% (inactive) | 0.9 (inactive) | 0.0538 (inactive) | -1.9% (inactive) | 0 | 0.3% (inactive) | -7.4% (inactive) | -7.6% (inactive) | -3% (inactive) | 4.1% (inactive) | -7.2% (inactive) | -12% (inactive)
10 | COc1ccccc1N1CCN(CC(O)COc2cccc3ccccc23)CC1 (stereo unspecified) | 54.9% (inactive) and 58.6% (inactive) and 42.9% (inactive) | 66.8% and 61.4% and 114% | -2% (inactive) | 1 (inactive) | 0.97 (inactive) | 5.15% (inactive) | 5.29% (inactive) | 0.89 (inactive) | 1.13 (inactive) | 1.5% (inactive) | 1.7 | 0.4% (inactive) | 0.8% (inactive) | 35.4% (inactive) | 10% (inactive) | 64.7% (active) | 92.1% (active) | 59.3% (active)
11 | NS(=O)(=O)Cc1noc2ccccc12 | 75.4% (inactive) and 46.4% (inactive) | 89.2% and 110% | – | – | 1 (inactive) | -6.82% (inactive) | -4.29% (inactive) | 1 (inactive) | – | 0.1% (inactive) | 0.4 | -1.7% (inactive) | -1.75% (inactive) | 3.7% (inactive) | 2.1% (inactive) | 4.9% (inactive) | 44.2% (inactive) | 24.9% (inactive)
12 | O=C(NCCN1CCOCC1)c1ccc(Cl)cc1 | 153% (inactive) and 134% (inactive) | 108% and 80.7% | -6% (inactive) | 0.9 (inactive) | 1.03 (inactive) | 5.94% (inactive) | 8.37% (inactive) | 0.99 (inactive) | -0.561 (inactive) | 0.1% (inactive) | 0.4 | -2.6% (inactive) | -7.6% (inactive) | 6% (inactive) | 0.4% (inactive) | -2.6% (inactive) | 35.1% (inactive) | -7.9% (inactive)
13 | CC1(C)O[C@@H]2C[C@H]3[C@@H]4C[C@H](F)C5=CC(=O)C=C[C@]5(C)[C@@]4(F)[C@@H](O)C[C@]3(C)[C@]2(C(=O)CO)O1 | 46.3% (inactive) and 25.1% (inactive) | 96.3% and 68% | – | – | 1 (inactive) | -1.36% (inactive) | 0.29% (inactive) | 0.97 (inactive) | – | -1.6% (inactive) | 2 | 0.7% (inactive) | -12.2% (inactive) | 14.7% (inactive) | -0.6% (inactive) | 19.8% (inactive) | 1.8% (active) | 24.1% (inactive)
14 | COc1ccc(CN2CCN(C(c3ccc(F)cc3)c3ccc(F)cc3)CC2)c(OC)c1OC | 0.425% (inactive) and 2.35% (inactive) | 59.6% and 66% | – | – | 1 (inactive) | 1.19% (inactive) | 7.6% (inactive) | 0.91 (inactive) | 0.136 (inactive) | 8.4% (inactive) | 5.6 | 1.6% (inactive) | 108% (active) | -1.5% (inactive) | 2.3% (inactive) | 110% (active) | 133% (active) | 101% (active)
15 | Nc1ccc(O)c(C(=O)O)c1 | 86.6% (inactive) and 106% (inactive) and 16.7% (inactive) | 71.9% and 101% and 72% | – | – | 0.94 (inactive) | 3.56% (inactive) | 2.21% (inactive) | 0.94 (inactive) | -0.236 (inactive) | 2% (inactive) | 0.6 | -1.5% (inactive) | 2.55% (inactive) | -5.5% (inactive) | -4.4% (inactive) | 6.8% (inactive) | 22.9% (inactive) | 20.4% (inactive)
16 | CC(C)c1nc(CN(C)C(=O)N[C@H](C(=O)N[C@@H](Cc2ccccc2)C[C@H](O)[C@H](Cc2ccccc2)NC(=O)OCc2cncs2)C(C)C)cs1 | 53.8% (inactive) | 79.2% | – | – | 1.03 (inactive) | 3.56% (inactive) | 9.91% (inactive) | 0.89 (inactive) | 0.723 (inactive) | 7.7% (inactive) | 5.1 | 0.2% (inactive) | 33.5% (inactive) | -13.5% (inactive) | -0.8% (inactive) | 67.7% (active) | 4.9% (inactive) | 19.4% (inactive)
17 | NCC1CCC(C(=O)Oc2ccc(CCC(=O)O)cc2)CC1 (stereo unspecified) | 104% (inactive) | 78.2% | – | – | 1.02 (inactive) | -1.98% (inactive) | -3.18% (inactive) | 0.94 (inactive) | -0.934 (inactive) | 0.5% (inactive) | 1 | -2.1% (active) | 1.9% (inactive) | 4.4% (inactive) | 1.4% (inactive) | -7.95% (inactive) | 17.7% (inactive) | 3.17% (inactive)
